# High-throughput results (PubChem BioAssay)
# DAX1 inh-1: inhibits human nuclear receptor DAX1. 340,000 tested, 0.99% active. AID 504766. P51843. inhibition, % at 6.75 µM. HEK293 Gal4-DAX1 luciferase reporter, luminescence;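 active means inhibition above the mean over all tested compounds plus 3 SD, cut at about 4.2% in these data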;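 further: 0% = DAX1-transfected cells with DMSO and 100% = empty-vector control cells with DMSO; inhibition shows as a rise in luminescence from relieved DAX1 repression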
# Target sequence (P51843 207-470 limits assumed): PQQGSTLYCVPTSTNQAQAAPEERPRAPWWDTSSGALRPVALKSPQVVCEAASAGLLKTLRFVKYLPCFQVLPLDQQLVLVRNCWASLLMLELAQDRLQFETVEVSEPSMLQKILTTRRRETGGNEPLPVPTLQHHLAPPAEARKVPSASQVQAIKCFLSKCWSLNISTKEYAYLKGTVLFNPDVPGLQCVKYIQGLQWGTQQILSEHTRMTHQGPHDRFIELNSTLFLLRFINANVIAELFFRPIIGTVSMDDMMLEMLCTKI
# ssDAF-12 act: activates DAF-12 receptor from parasite S. stercoralis; HEK293 ssDAF-12/GRIP1 lit1-tk-luc reporter, luminescence; % of 3 µM dafachronic acid response; activation, % at 6.8 µM; 370,000 tested, 1% active; AID 652126;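 active means activation above the mean over all tested compounds plus 3 SD, cut at about 0.9% in these data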;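 further: 0% = DMSO-only wells and 100% = 3 µM delta7-dafachronic acid wells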
# hgDAF12 agonist: hgDAF-12 agonism, primary luciferase screen; HEK293 GAL4-hgDAF12 UAS-luciferase reporter, agonist luminescence; normalized to butyrate control; activation, % at 6.8 µM; 370,000 tested, 1.8% active; AID 687014;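 active means activation above a cutoff set at the mean of all screened compounds plus 3 SD, cut at about 10% in these data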;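 further: 0% = DMSO wells and 100% = sodium butyrate wells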
# DAX1 inh-2: inhibitors of DAX1 repression of SF-1 activated StAR promoter | HEK293T StAR-luciferase reporter, SF-1/DAX-1 repression relief | 370,000 tested, 1.1% active | inhibition, % at 6.8 µM;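 active means inhibition above the mean over all tested compounds plus 3 SD, cut at about 3.6% in these data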;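 further: 0% = DAX-1 cells with DMSO and 100% = cells lacking DAX-1 with DMSO; higher inhibition means more luminescence from relief of DAX-1 repression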
# hcDAF-12 act: H. contortus DAF-12 activation, primary screen | HEK293 hcDAF-12 lit1-tk-luc reporter, luminescence; 0% DMSO, 100% Δ7-dafachronic acid | activation, % at 6.8 µM | 370,000 tested, 1.4% active | AID 652067;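 active means activation above the mean of all tested compounds plus 3 SD, cut at about 5.5% in these data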;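 further: 100% = response to 3 µM Δ7-dafachronic acid high control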
# Rev-erbA mod: Rev-erb alpha (human) modulation | P20393 | Rev-erbα–FITC-DNA binding, fluorescence polarization, 90 min | activity, % at 10 µM | 370,000 tested, 0.79% active | AID 1259318;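 active means activity above about 14%, limit read from the data; passing the limit was not always enough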;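 further: 0% = DMSO wells with 35 nM protein and 100% = DMSO wells with 750 nM protein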
# * hit, by the source's call; . = no result shown. The list is not random: actives were taken first. Their share in the collection is about 4.8%.
SMILES,DAX1 inh-1,ssDAF-12 act,hgDAF12 agonist,DAX1 inh-2,hcDAF-12 act,Rev-erbA mod
Cc1cc(C)n(/N=C/c2c[nH]c3ccccc23)c(=O)c1C#N,0,-1,1,0,-1,-21
COc1ccc(Cl)cc1N1C(=O)C2CCCN2C1c1ccc(F)cc1 (stereo unspecified),4.5*,-1,4,0,1,-5
Clc1ccc(-c2csc(N/N=C/c3ccco3)n2)cc1,6.2*,-1,4,0,2,-2
COC(=O)[C@]12CCCCC=C1N(Cc1ccc(OC)cc1)C(=O)[C@@H]2CC(=O)N1CCN(C(=O)c2ccco2)CC1,.,-2,1,1,-4,-4
Cc1csc(NC(=O)/C=C/c2ccc3c(c2)OCO3)n1,-2,1.1*,15*,4.6*,4,-6
COc1ccc(-c2cc(C(=O)NN=C/C(C)=C/c3ccccc3)[nH]n2)cc1,.,-2,-2,-2,-1,-17
CCOC(=O)c1c(C)[nH]c(C(=O)COC(=O)CCSc2ccccc2)c1C,1,0,9,0,6.3*,-4
C(=NOCCc1ccccc1)c1ccncc1,1,1.3*,8,1,1,7
CN(CCCOC(=O)CC1C=CCC1)C1CN(Cc2cn(Cc3ccccc3Cl)nn2)S(=O)(=O)C1 (stereo unspecified),.,-1,-1,0,0,3
COc1ccc(S(=O)(=O)NCc2ccco2)cc1C(=O)N1CCCCC1,5.0*,-1,2,0,-2,2
Clc1ccc2nc(-c3ccccc3)c(CC3CCCCC3)n2c1,.,-1,5,0,0,-8
CCOC(=O)[C@]12CCCCC/C=C\1N(Cc1ccc(OC)cc1)C(=O)[C@H]2CC(=O)NCCCCc1ccccc1,.,-2,2,0,-3,-5
O=C1NN=COc2ccccc21,-1,0,2,1,5.7*,0
COc1ccc(C(=O)Nc2ccc3ccccc3n2)cc1OC,4.8*,0,10,1,2,1
CC(C)(CO)[C@@H](O)C(=O)NCCCC(=O)O,.,.,.,.,.,4
O=C1c2ccccc2C(=O)N1CCCCON1C(=O)c2ccccc2C1=O,0,-2,3,1,-1,-2
CC(C)C[C@H]1CNC(=S)N1C[C@H]1CCCN1C[C@H](Cc1ccccc1)N1C[C@H](Cc2ccc(O)cc2)N(CC2CCCCC2)C1=S,.,-1,1,3.8*,0,-1
COc1ccc(-c2cc(C(=O)NC3CCCC3)no2)cc1,3,0,12*,2,6.5*,2
Cc1ccccc1-n1nc2c(c1NC(=O)c1ccc(S(=O)(=O)N(C)C)cc1)CSC2,0,-1,-2,1,5.9*,-5
CCCCN1CC(N2CCCC2)CS1(=O)=O (stereo unspecified),.,0,-4,0,-2,10
O=C(O)CN1C(c2ccccc2O)Nc2ccc(Br)cc2C1c1ccccc1 (stereo unspecified),.,0,0,0,0,-4
Cc1ccc(C)c(N(C(=O)c2csnn2)C(C(=O)NC2CCCCC2)c2cccnc2)c1 (stereo unspecified),4.4*,-1,-2,0,2,-3
CCOC(=O)C1=C(C(=O)OCC)C2N(Cc3ccc(C(F)(F)F)cc3)c3ccccc3[C@@]23C[C@@H](C(=O)OC)N(S(=O)(=O)c2ccc(OC)cc2)C3=N1 (stereo partly specified),.,-1,1,0,0,-6
CCOc1ccc(-c2nc(-c3cccnc3)no2)cc1,-1,0,12*,4.5*,4,3
Cc1cc(C)nc(N/C(=N\S(=O)(=O)Cc2ccccc2)Nc2ccccc2Br)n1,4.4*,0,3,1,1,7
SMILES,DAX1 inh-1,ssDAF-12 act,hgDAF12 agonist,DAX1 inh-2,hcDAF-12 act,Rev-erbA mod
C/C(=N/O)c1no[n+]([O-])c1/C(C)=N\O,7.2*,-1,0,0,-1,0
c1ccc(CSc2ccc(-c3ccccn3)nn2)cc1,1,0,12*,3,5,4
Cc1ccc(O)c(C(=O)/C=C/c2ccc3c(c2)OCCCO3)c1,0,-1,6,0,1,0
Cc1nn(CCC(=O)NNC(=O)NCc2ccccc2)c(C)c1[N+](=O)[O-],.,-2,1,-1,-2,5
CC(C)[C@@H]1Cc2[nH]n(C)c(=O)c2[C@H](c2ccc(F)cc2)O1,.,0,-3,4.1*,3,-2
O=C(CNC(=O)c1ccc(F)cc1)c1ccc(Cl)cc1,1,0,11*,1,3,5
